Bioassay records from PubChem BioAssay.
ALDH1A1 block = inhibitors of human aldehyde dehydrogenase 1A1; P00352; Purified ALDH1A1, NADH fluorescence, propionaldehyde substrate; Potency, µM (highest dose often 75.3 µM), without a hit: top-dose activity, negative = inhibition, usual class: inhibitors; actives 7.3% (n = 220,000);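 note: potency is the fitted concentration of half-maximal effect; plate controls were no enzyme wells and a reference inhibitor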
Target sequence (P00352 whole entry, looked up): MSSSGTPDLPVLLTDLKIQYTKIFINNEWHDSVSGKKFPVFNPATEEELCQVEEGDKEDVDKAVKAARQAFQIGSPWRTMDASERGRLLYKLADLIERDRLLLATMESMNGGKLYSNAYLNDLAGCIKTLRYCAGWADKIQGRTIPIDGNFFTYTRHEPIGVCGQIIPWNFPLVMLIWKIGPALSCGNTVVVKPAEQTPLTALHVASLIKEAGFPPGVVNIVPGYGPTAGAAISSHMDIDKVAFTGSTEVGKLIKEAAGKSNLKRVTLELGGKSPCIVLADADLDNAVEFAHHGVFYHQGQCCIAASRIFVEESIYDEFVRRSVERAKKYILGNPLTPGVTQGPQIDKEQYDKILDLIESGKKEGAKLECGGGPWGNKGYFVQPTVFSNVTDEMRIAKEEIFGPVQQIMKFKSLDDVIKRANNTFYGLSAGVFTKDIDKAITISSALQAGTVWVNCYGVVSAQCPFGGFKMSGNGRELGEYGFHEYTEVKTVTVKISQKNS
PNC inhibitor = inhibitors of perinucleolar compartment assembly. PC3M PTB-GFP, PNC prevalence imaging, 16 h; active compounds read low. activity change (PNC), negative = inhibition, % at 10 µM. actives 3.1% (n = 140,000). AID 2417;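 active = readout at or below -70, meaning at least 70% loss of cells showing the perinucleolar compartment, a nuclear body marking cancer cells; inconclusive = readout between -30 and a set limit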;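 note: plate controls were DMSO wells for no effect and camptothecin positive control wells for full effect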
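Compounds are pinned in duplicate onto adhered PC3M cells stably expressing GFP-tagged PTB and incubated 16 h at 37 C. Cells are then fixed, nuclei stained with Hoechst, and PNC-positive cells counted.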
HPGD inh = inhibitors of human 15-hydroxyprostaglandin dehydrogenase (HPGD); purified HPGD, NADH fluorescence kinetic, PGE2 substrate; P15428; AID 894; Potency, µM, for inactives: at the top dose activity change, negative = inhibition, actives largely listed as inhibitors; actives 4.3% (n = 150,000); note: potency is the fitted concentration of half-maximal effect
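20 nM HPGD preincubated 15 min at room temperature with compound in 50 mM Tris-HCl pH 8, 0.01% Tween 20. Started with 1 mM NAD+ and 30 uM prostaglandin E2; NADH fluorescence (360/450 nm) read 5 times over 30-s intervals, last minus first.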
Numbers without * were called inactive; [ ] = dose if it differs, or a comment. Sampled rows, rich in hits. Any-hit rate of the full collection: about 11%. Unless noted, calls come from the whole dose curve; as a rule, active = well fitted inhibition curve with a large enough effect (not every such curve was filed as active); inconclusive = small, poorly fitted or top-dose-only effect, or another doubt; inactive = no such curve, though single readings can be large or run the other way. Unless noted, % is set by controls: 0 for no effect and ±100 for the full control effect.

Results for O=C(OCC(=O)C12CC3CC(CC(C3)C1)C2)c1cccnc1Cl ?
ALDH1A1 block: inconclusive; PNC inhibitor: -3; HPGD inh: -4%

Results for COc1ccc(N=Nc2cnc(C)nc2-c2ccccc2)cc1 ?
ALDH1A1 block: -13%; PNC inhibitor: -85*; HPGD inh: -24%

How did Cn1c(-c2ccccc2)cnc1SCc1nc2ccccc2c(=O)[nH]1 do in these assays?
ALDH1A1 block: 32µM*; PNC inhibitor: -3; HPGD inh: -21%

Results for CC(=O)c1cccc(S(=O)(=O)NCC(c2ccco2)N2CCCCC2)c1 (stereo unspecified) ?
ALDH1A1 block: 11µM*; PNC inhibitor: 34; HPGD inh: -17%

How did Nc1ccc(C(=O)N/N=C\C=C\c2ccc([N+](=O)[O-])cc2)cc1 do in these assays?
ALDH1A1 block: 8%

Results for NS(=O)(=O)c1cnccc1Nc1ccc(Cl)c(Cl)c1 ?
ALDH1A1 block: -6%; PNC inhibitor: -26; HPGD inh: -10%

Results for N#Cc1ccc(N2CCN(C(=O)c3cccc(F)c3)CC2)c(F)c1 ?
ALDH1A1 block: -6%; PNC inhibitor: 35; HPGD inh: 2%

What do the screens show for `Cc1cccc(/C=N\NC(=O)c2csnn2)c1`?
ALDH1A1 block: -52%; PNC inhibitor: 16; HPGD inh: 3.2µM*

How did COc1ccc(CCN2C(=O)c3ccncc3C2=O)cc1OC do in these assays?
ALDH1A1 block: -3%; PNC inhibitor: 10; HPGD inh: -12%

Results for COc1ccc(-c2cc(C(F)F)n3ncc(C(=O)N4CCCc5ccccc54)c3n2)cc1 ?
ALDH1A1 block: 11%

Results for COCCn1nnnc1CN1C2CCCC1CC(NC(C)=O)C2 (stereo unspecified) ?
ALDH1A1 block: 6%; PNC inhibitor: -18; HPGD inh: -2%

How did N[C@H](C(=O)O)[C@@H](O)c1cnc[nH]1 do in these assays?
ALDH1A1 block: -3%[13.5 µM]; HPGD inh: -4%

What do the screens show for `CN1/C(=C/C=C(/C#N)C(N)=O)C(C)(C)c2ccccc21`?
ALDH1A1 block: 6%; PNC inhibitor: -85*; HPGD inh: -13%

What do the screens show for `CCN(CC)c1ccc2cc(S(=O)(=O)c3ccc(C)cc3)c(=O)oc2c1`?
ALDH1A1 block: -4%; PNC inhibitor: -9; HPGD inh: -30%

Results for COc1ccc(C2=CC(=O)OC3(CCCC3)O2)cc1 ?
ALDH1A1 block: 13µM*; PNC inhibitor: -19; HPGD inh: -5%

How did O=C(NC1CCCc2ccccc21)C12CC3CC(CC(O)(C3)C1)C2 (stereo unspecified) do in these assays?
ALDH1A1 block: -6%

Results for O=C(Cc1ccc(Br)c2ccccc12)N/N=C/c1ccccn1 ?
ALDH1A1 block: -13%

How did COc1ccccc1N1CCN(C(=O)c2oc3ccc(Br)cc3c2C)CC1 do in these assays?
ALDH1A1 block: 9%; PNC inhibitor: -95*; HPGD inh: -21%

What do the screens show for `CCN(CCCNC(=O)Cn1ncc2c(=O)oc3ccccc3c21)c1cccc(C)c1`?
ALDH1A1 block: -15%; PNC inhibitor: -4; HPGD inh: -19%

What do the screens show for `Cc1nnc(NC(=O)CSc2nnc(NC(=O)C(C)(C)C)s2)s1`?
ALDH1A1 block: 14%

What do the screens show for `N#C/C(=C\c1cn[nH]c1-c1ccc(Cl)cc1)C(=O)NC1CC1`?
ALDH1A1 block: 2%; PNC inhibitor: -25; HPGD inh: -6%

What do the screens show for `CCCN1C(=O)/C(=C/c2nc3ccccc3c(=O)[nH]2)c2cc(C)ccc21`?
ALDH1A1 block: 1%

Results for O=C1CC(N2CCN(c3nc4ccccc4s3)CC2)C(=O)N1Cc1cccs1 (stereo unspecified) ?
ALDH1A1 block: 22µM*; PNC inhibitor: inconclusive; HPGD inh: -2%

Results for O=C(C1=COCCO1)N1CCN(C(c2ccccc2)c2ccccc2)CC1 ?
ALDH1A1 block: 8.9µM*; PNC inhibitor: 14; HPGD inh: -17%

Results for O=C(/C=C/c1cccs1)Nc1ccncc1 ?
ALDH1A1 block: 2%; PNC inhibitor: 7; HPGD inh: -9%

Results for Cc1ccc(S(=O)(=O)NC(=O)CSc2nc3ccccc3s2)cc1 ?
ALDH1A1 block: -2%; PNC inhibitor: 18; HPGD inh: -12%

How did CSc1nc(Oc2ccc(=O)n(C)n2)nc(N(C)C)n1 do in these assays?
ALDH1A1 block: -9%; PNC inhibitor: inconclusive; HPGD inh: -14%

How did Cc1ccccc1NS(=O)(=O)c1cc(S(C)(=O)=O)ccc1C do in these assays?
ALDH1A1 block: 4%; PNC inhibitor: -18; HPGD inh: -8%

How did Cc1ccc(-n2c3nc(=O)[nH]c(=O)c-3cc3cc([N+](=O)[O-])ccc32)cc1C do in these assays?
ALDH1A1 block: 3%; PNC inhibitor: -16; HPGD inh: 32µM*

What do the screens show for `CC(=O)c1c(N2CCOCC2)nc(=O)n(-c2ccccc2)c1C`?
ALDH1A1 block: 4%; PNC inhibitor: -80*; HPGD inh: -8%

What do the screens show for `Cc1ccc(C)c(NC(=O)CS(=O)(=O)c2cccc3nsnc23)c1`?
ALDH1A1 block: 2%

Results for COc1ccccc1N1CCN(S(=O)(=O)c2cnc[nH]2)CC1 ?
ALDH1A1 block: 9%; PNC inhibitor: -1; HPGD inh: -11%

How did COc1ccccc1CN(Cc1nc2ccccc2c(=O)[nH]1)C(=O)Nc1ccccc1 do in these assays?
ALDH1A1 block: -1%; PNC inhibitor: 32; HPGD inh: -10%

How did CCOC(=O)N1CCN(C(=O)CSc2ccc3nnc(-c4ccncc4)n3n2)CC1 do in these assays?
ALDH1A1 block: -1%

How did CCOC(=O)CSc1nnc(-c2ccoc2C)n1-c1ccc(C)cc1 do in these assays?
ALDH1A1 block: 4%; PNC inhibitor: -100*; HPGD inh: -11%

Results for CC1(C)CC2(CC(C)(C)N1)OC(=O)N1CCc3ccccc3C12C (stereo unspecified) ?
ALDH1A1 block: 5%; PNC inhibitor: -23; HPGD inh: 2%

What do the screens show for `CC[C@H](/C=C/[C@@H](C)[C@H]1CC[C@H]2C3CC=C4C[C@@H](O)CC[C@]4(C)C3CC[C@]12C)C(C)C` (stereo partly specified)?
ALDH1A1 block: 11%; HPGD inh: -3%

Results for CCn1c(SCC(=O)NNC(=O)Cc2ccccc2)nnc1-c1ccncc1 ?
ALDH1A1 block: 3%

How did CC(C)Cn1c(N)c(C(=O)COC(=O)c2ccccc2F)c(=O)n(C)c1=O do in these assays?
ALDH1A1 block: -15%

Results for COc1ccc(NC(=O)/C(Cl)=C(/Cl)S(=O)Cc2ccc(Cl)cc2)cn1 (stereo unspecified) ?
ALDH1A1 block: 0.35µM*

Results for CCc1nc(OCc2ccccc2)c2sc3nc4c(cc3c2n1)COC(C)(C)C4 ?
ALDH1A1 block: 0.79µM*; PNC inhibitor: inconclusive; HPGD inh: -25%

How did Nn1cnn(Cc2ccccc2)c1=S do in these assays?
ALDH1A1 block: 25µM*; PNC inhibitor: 29; HPGD inh: 20µM*
